Reference: PubChem BioAssay AID1745849 (National Center for Advancing Translational Sciences (NCATS), 2022)
Hit rate of the full screen: of about 2,100 compounds, about 320 (15%) were called active. Roughly 52% stayed inconclusive and do not appear here. Calls come from the whole dose curve; as a rule, active = well fitted cell-killing curve with a large enough effect; inconclusive = small, poorly fitted or top-dose-only effect, or effect the other way; inactive = flat fitted curve, though single readings scatter. The list shows a part of the results. Entries that show only a call come without a potency.

Assay: Viability Counterscreen for CMV-Luciferase Assay of Inhibitors of ATXN expression; note: nearly all actives have a fitted effect of over 55% in size
Conditions: HEK-293 CMV-luciferase cells viability, protease fluorescence, 24 h
Method in brief: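 Cells: HEK-293/CMV-luc in phenol-red-free DMEM, 2 hr settle. Cpd dose, 24 hr, 37 °C, 5% CO2. Viability: Gly-Phe-AFC 25 uM final, 30 min, fluor. Then SteadyGlo, 5 min RT, lumin.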
Potency is the fitted concentration of half-maximal effect.

SMILES | Potency
O=C(Nc1nc(-c2ccccn2)cs1)c1cc(Cl)ccc1[N+](=O)[O-] | 3.16 µM (active)
CCc1nc2ccc(C(=O)N(C)Cc3ccccc3)cn2c1N(C)Cc1ccc(OC)cc1 | inactive
c1ccc(COc2ncnc3c2ncn3CCCN2CCN(Cc3cccc4ccccc34)CC2)cc1 | 25.1 µM (active)
Clc1cccc(-c2nc(NCc3cccnc3)c3ccccc3n2)c1 | inactive
COc1cc(N)ccc1Nc1c2ccccc2nc2ccccc12 | 14.1 µM (active)
COc1ccc(N2CCN(c3cc(C)nc4ccc(OC)cc34)CC2)cc1 | inactive
Cn1cccc1/C=N/N1CCN(Cc2ccccc2Cl)CC1 | inactive
CC(=O)C(C(C)=O)c1c(Cl)c(O)c(O)c2c(C(=O)c3ccccc3)coc12 | 7.08 µM (active)
CCCC(=O)N1CCCC(c2cc(C(=O)Nc3ccccc3)no2)C1 (centres undefined) | inactive
COc1ccc(CC(=O)Nc2nc(-c3ccc(OC)c(OC)c3)cs2)cc1OC | inactive
Cc1ccc(Nc2c(-c3ccccn3)nc3cccc(C)n23)cc1 | 3.98 µM (active)
O=C(NN=Cc1ccc(O)cc1O)c1ccccc1NS(=O)(=O)c1cccs1 | inactive
Cc1csc(NC(=O)COCC(=O)O)c1-c1nc2ccccc2s1 | inactive
CC(O)CNCCNCc1c(OCc2ccccc2)ccc2ccccc12 (centres undefined) | inactive
O=C1c2cccc3cc([N+](=O)[O-])cc(c23)C(=O)N1CCN1CCCC1 | 1.58 µM (active)
CCc1nc2c(OCc3ccc(Cl)cc3Cl)cccn2c1N(C=O)Cc1ccc(OC)cc1 | inactive
Cc1cc(OCC(=O)NC(C)c2ccccc2)ccc1[N+](=O)[O-] (centres undefined) | inactive
CC(=O)c1cccc(NC(=O)c2cccc3c(-c4cccc(C(N)=O)c4)coc23)c1 | 11.2 µM (active)
CS(=O)(=O)Nc1cccc(NC(=O)c2cccc3c(-c4cccc(C(N)=O)c4)coc23)c1 | 17.8 µM (active)
CC(=O)c1sc(NC(=O)c2cc(-c3ccccc3)nn2-c2ccccc2)nc1C | inactive
CC(C)n1c(NCc2cc(Cl)ccc2O)nc2ccccc21 | inactive
CN(Cc1ccccc1)C(=O)c1ccc(Nc2nc(C(N)Cc3ccccc3)cs2)nc1 (centres undefined) | 10 µM (active)
CCCC(=O)NC(c1ccc(C(C)C)cc1)c1ccc2cccnc2c1O (centres undefined) | inactive

SMILES | Potency
CN(c1ccccc1)c1ccc(/C=N/NC(=O)CC#N)cc1 | inactive
COc1ccc(C(=O)/C=C/c2ccc(OC3CSC3)cc2)cc1OC | inactive
COc1ccc(Cc2nnc(N/N=C/c3ccccc3O)[nH]c2=O)cc1OC | 5.62 µM (active)
Cc1cc(C)c(C)c(OC(=O)c2sc(Cl)nc2C)c1 | 20 µM (active)
COc1ccccc1N(C)S(=O)(=O)c1ccc(C(=O)Nc2ccc(N3CCOCC3)cc2)cc1 | inactive
Cn1cc(SCC(=O)Nc2nc3ccccc3s2)c2ccccc21 | inactive
O=C(N/N=C/c1ccc(O)cc1O)/C(=C/c1ccccc1)CCO | inactive
CCC(C)(C)c1ccc(OCCCC[n+]2ccc(C)cc2)c(C(C)(C)CC)c1 | inactive
COc1ccc(OCCNC(=O)C2(C)CCN2Cc2ccc3ccccc3c2)cc1 (centres undefined) | inactive
Cc1ccc(-c2nc3ccc(Cl)cn3c2CC(C)(C)C)cc1 | inactive
C(=N\NC(=Nc1ccccc1)c1ccccn1)/c1ccccn1 | inactive
CC(C)C(=O)NC(c1ccccc1)c1cc([N+](=O)[O-])c2cccnc2c1O (centres undefined) | 20 µM (active)
CC1Sc2ccc(S(=O)(=O)CCC(=O)N3CCN(c4cccc(Cl)c4)CC3)cc2NC1=O (centres undefined) | inactive
CC(C)(C)S(=O)(=O)/C(C#N)=N/Nc1ccc(Cl)cc1 | 25.1 µM (active)
Cc1nn(-c2ccccn2)c2c1C(=O)CC(C)(C)C2N=[N+]=[N-] (centres undefined) | inactive
CC(C)CCNC(=O)COc1cccc2c1OC(C)(C)C2 | inactive
CCCCn1c(/C=N/Nc2nc3ccccc3[nH]2)nc2ccccc21 | inactive
C=CCn1cnc2c(c1=O)c1nc3ccccc3nc1n2/N=C/c1cc(OC)c(OC)c(OC)c1 | 11.2 µM (active)
Cn1c(CCc2nc3ccccc3[nH]2)nnc1SCC#N | inactive
CC(C)(CC(=O)N1CCN(c2ccc(Cl)cc2)CC1)CC1=NS(=O)(=O)c2ccccc2N1 | inactive
CCc1cc2c(N3CCN(c4nnc(CC)s4)CC3)ncnc2s1 | inactive
CCOC(=O)Cn1cc(C(=O)c2ccco2)c2ccccc21 | inactive
COc1ccc(/C=C2\CN(Cc3ccccc3)C/C(=C\c3ccc(OC)c(O)c3)C2=O)cc1O | 10 µM (active)

SMILES | Potency
O=C(Nc1cccc(Br)c1)Oc1cccc2cccnc12 | inactive
O=C(COC(=O)c1cc([N+](=O)[O-])ccc1N1CCOCC1)Nc1ccc(Cl)cn1 | 14.1 µM (active)
O=C(Nc1cccnc1)C1Cc2c(-c3ccc4c(c3)OCO4)ccnc2O1 (centres undefined) | inactive
COc1cc([N+](=O)[O-])cc(/C=N/NC(=O)c2ccc(NC(=O)c3ccc(C)cc3)cc2)c1O | 1.41 µM (active)
COC(=O)c1sc(NC(=O)c2ccc(OC)cc2OC)nc1C | inactive
COc1cc(/C=C/C(O)=C/C(=O)/C=C/c2ccc(O)cc2)ccc1O | inactive
COc1ccc(-c2sc3ccc(OC)cc3c2-c2ccc(O)cc2)cc1 | inactive
Cc1ccc2c(Cl)cc(Cl)c(OCC(=O)Nc3cc(S(=O)(=O)N(C)C)ccc3C)c2n1 | inactive
Cc1cccc(OCCCC(=O)Nc2nc3ccccc3[nH]2)c1 | inactive
CC(O)(c1ccccc1)c1nc(-c2ccncc2)cs1 (centres undefined) | inactive
Cn1ncc2c(Nc3cccc(Cl)c3)nc(Nc3cccc(Cl)c3)nc21 | inactive
Cc1ccnc(NC(c2ccccc2)c2ccc3cccnc3c2O)c1 (centres undefined) | inactive
O=C(CNS(=O)(=O)c1ccc([N+](=O)[O-])cc1)N/N=C/c1ccc(O)cc1O | inactive
COc1cc2ccnc(Cc3cccc(OC)c3OC)c2cc1OC | inactive
CCOC(=O)c1c(NC(=O)COC(=O)c2ccccc2NC)sc(C(=O)N(C)C)c1C | inactive
COc1ccc(CNC(=O)CSc2nc(-c3ccccc3)cc(-c3cccs3)c2C#N)cc1 | inactive
COc1ccc(-c2n(CC(=O)OC3CC(C)CCC3C(C)C)c3ccccc3[n+]2C)cc1 (centres undefined) | 7.94 µM (active)
CN(C)CCCN(C(=O)c1ccc(S(=O)(=O)N2CCCC2)cc1)c1nc2ccc(Br)cc2s1 | 31.6 µM (active)
CN(Cc1ccccc1)C1=CC(=[N+]2CCCC2)CC(C)(C)C1 | inactive
CC(C)(C)c1ccc(CC(=O)N2CCC2(C)C(=O)Nc2cnc3ccccc3c2)cc1 (centres undefined) | inactive
COc1ccc(NC(=O)c2oc3ccc(S(=O)(=O)N4CCC5(CC4)OCCO5)cc3c2C)cc1 | inactive
CC(=O)Nc1ccc(CNc2nc(NC(C)C)nc3cc(-c4ccccc4)sc23)cc1 | 25.1 µM (active)
CCCc1cc(C(=O)Nc2ccc(C(=O)c3ccc(C)cc3)cc2)n(C)n1 | inactive
